High-throughput results deposited in PubChem BioAssay by Broad Institute.
The list is a sample of the results.
aSyn UTR act: Activators via SNCA 5'UTR binding, MLPCN | activity score, % (tested at 7.5 µM), hits read low | hit rate 7.1% among 300,000 | alpha-synuclein 5'UTR reporter, activators screen | AID 1814, 2009; in the data active = activity score below about -60%
Hits are given with their value; n = inactive.

SMILES	aSyn UTR act
CC(=O)c1ccc(NC(=O)c2ccc3snnc3c2)cc1	-119
Clc1ccccc1/C=C/c1nc(-c2ccccn2)no1	n
COc1cc(C=C2C(=O)OC(C)(C)OC2=O)ccc1OCC(=O)Nc1ccccc1	-122.8
CCOC(=O)c1cnn2c(C)cc(-c3ccccc3)nc12	-119.8
Nc1nc(-c2cccnc2)nc2sc3c(c12)CCCC3	-122
O=C(Cn1ncc(Cl)c(Cl)c1=O)N1CCN(Cc2ccccc2)CC1	-70.7
Clc1ccc(N2CCN(/N=C/c3cccnc3)CC2)cc1	-66.9
NC(=O)CSc1nc(-c2ccccc2Cl)ns1	-121.2
c1ccc(CN2CCC(Nc3nc(-c4cccnc4)nc4ccccc34)CC2)cc1	-83
CC(C)Oc1cccc(C(=O)NC(=S)Nc2ccccc2)c1	-90
CN(C)C=Nc1ncc2c([nH]c3ccccc32)c1C#N	-112.6
Cc1cccc(Nc2nc(N)nc(CSC(=S)N3CCOCC3)n2)c1	-108.4
CC1(C)OC2OC(COC(=O)c3ccccc3)C3OC(C)(C)OC3C2O1 (centres undefined)	-89
CC(C)Oc1ccc(C(=O)Nc2ccc(NC(=O)c3ccco3)c(Cl)c2)cc1	-106.0
COc1cccc(C(=O)Nc2nc3c(s2)CN(C)CC3)c1	-85
O=C(Nc1nccs1)c1ccc(COc2ccc(F)cc2)o1	-97.1
O=C(c1cnn(-c2ccccc2)c1)c1ccc2ccccc2c1O	-119.4
c1ccc(CSc2cc3ccccc3[nH]2)cc1	-132.3
Cc1ccc(NC(=S)c2ccccc2)cc1	-152
CC(C)(C)c1ccc(OCc2ccc(C(=O)NN)o2)cc1	-107
CC(C)c1ccc(NC(=O)c2snc3ccc(Cl)cc23)cc1	-369
CCSc1nnc(NC(=O)COc2ccccc2[N+](=O)[O-])s1	-113.7
Cc1ccc(C(=O)Nc2cc3c(cc2Cl)OCCCO3)cc1	-144.9
CCCCn1cnc2c(oc3ccccc32)c1=O	-121
COc1ccc(NC(=O)c2ccc3ncsc3c2)cc1	-168
SMILES	aSyn UTR act
CC(=O)C1=C(C)NC(SCC(=O)c2ccccc2)=C(C#N)C1c1ccco1 (centres undefined)	-162
O=C(O)c1ccc2c3c(ncnc13)-c1ccccc1C2=O	n
CCCCOc1ccc(C2CCC(C(C)=O)C(C)C2)cc1 (centres undefined)	-169
C=CCOC(=O)/C(=C/c1cccc2ccccc12)NC(=O)c1ccccc1	-258
O=C(Nc1c(Cl)ccc2nsnc12)c1ccc([N+](=O)[O-])o1	-203
O=[N+]([O-])c1ccc2nc(/C=C/c3ccc(Cl)cc3)[nH]c2c1	-150.7
CCOC(=O)C/C(=N\Nc1ncnc2ccccc12)c1ccccc1	-139
Cc1cc(CNC(=O)c2cc(COc3ccc(F)c(F)c3)on2)nn1C	-123.5
Cc1ccc(Nc2nc(CSc3n[nH]c(N)n3)cs2)cc1	-107.7
O=C(Nc1ccccc1F)c1coc(=O)c(Br)c1	-62
CC(C)(C)C1CCC(OC(=O)c2cncc(Br)c2)CC1 (centres undefined)	-123.4
N#Cc1ccccc1NC(=O)c1ccccc1OCC(=O)NCc1ccco1	-68.3
COc1ccc(-c2cc3ccccc3oc2=O)cc1	-71
COc1ccc2nc(-c3ccc(Cl)cc3)cc(C(=O)O)c2c1	-72
Cc1ccc(N=Cc2nc(-c3ccco3)oc2O)cc1	-69
c1coc(-c2nnc(-c3cccs3)o2)c1	-99
Cc1ccc2c(C)c(C(=O)N3CCN(Cc4ccc5c(c4)OCO5)CC3)oc2c1C	-63
CC(C)(C)c1ccc(OCC(=O)N/N=C/c2cc(Br)ccc2OC(=O)c2ccco2)cc1	n
Cc1c(C(=O)Nc2cnccn2)oc2ccccc12	-107
CC(C)(C)C(=O)Nc1ccc(C(=O)Nc2cccnc2)cc1	-120
COc1cc(/C=C2\OC(=O)c3c(OC)cccc32)ccc1O	-172
CC(=C/c1ccc(C(C)C)cc1)/C=N/NC(=O)c1ccncc1	-110
CCn1c(SCC(=O)c2cc(C)n(CC3CCCO3)c2C)nc2ccccc21 (centres undefined)	-119
Cc1ccc(-c2nnc(SCC#CCOC(=O)c3cccs3)o2)cc1	-70.6
CC(C)Oc1ccc(C(=O)NC(=S)N2CCOCC2)cc1	-79
SMILES	aSyn UTR act
COc1ccc(/C=C/C(=O)c2c(C)nc3ccccn23)cc1	-308
Cc1ccc(/C=C2\OC(=O)c3ccccc32)cc1	-82.6
O=[N+]([O-])c1cccc(-c2csc(Nc3ccccc3)n2)c1	-299.0
Cc1cc(C(=O)Nc2sc(C)c(-c3ccc(F)cc3)c2C(N)=O)no1	-199.8
O=Cc1s/c(=N\S(=O)(=O)c2ccccc2)n(CCCCl)c1Cl	n
CCOC(=O)c1sc(=NC(=O)c2ccccc2Br)n(C)c1C	-101
CCS(=O)(=O)n1nc(-c2ccc(Cl)cc2)nc1SCc1ccccc1	-110
N=C1/C(=C/c2ccc(OCc3ccccc3)cc2)C(=O)N=C2SC(CC(=O)N3CCOCC3)=NN12	-95
CC1=NN(c2ccc(C)cc2)C(=O)/C1=C\c1ccc(Br)s1	-66
Clc1ccc(-n2ncc3c(NCc4ccco4)ncnc32)cc1	-227
CC(C)c1ccc(C(=O)Nc2cccnc2)cc1	-96
COC(=O)c1ccc(COC(=O)c2cccnc2Cl)cc1	-68.3
